PubChem BioAssay AID1159580 (chemical genetic matrix, 2015)
“And” between values parts separate entries of the source, which are not always exact repeats. Equal values may be shown once. Screen size: about 5,500 compounds; about 2,000 (36%) were called active. Inconclusive results (about 18%) are left out. Rule as the data show it: active = normalized growth mostly below about 0.91 (no sharp cut-off); inconclusive = no clear call, values can overlap the other calls; inactive = mostly above about 0.92. The list shows a part of the results.

Experiment: chemical genetic growth profiling, strain panel (AID 1159580);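 also: tested at 20 µM; growth read once vehicle control cultures reached saturation at 30 °C; 1 = growth at the plate median or of vehicle wells; lower values mean less growth of the strain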
Conditions: S. cerevisiae deletion strains, growth OD

Measured: normalized growth

OC[C@@H](O)[C@@H](O[C@@H]1O[C@H](CO)[C@@H](O)[C@H](O)[C@H]1O)[C@H](O)[C@@H](O)CO
inactive: locus YAL013W, strain DEP1, active compounds read low 1.01 | locus YAL021C, strain ccr4, active compounds read low 0.998 | locus YAL026C, strain drs2, active compounds read low 0.982 | locus YAL030W, strain snc1, active compounds read low 0.993 | locus YBL061C, strain skt5, active compounds read low 1.01 | locus YBR009C, strain hhf1, active compounds read low 1 | locus YBR021W, strain FUR4, active compounds read low 1.03 | locus YBR023C, strain chs3, active compounds read low 1 | locus YBR171W, strain sec66, active compounds read low 0.989 | locus YBR229C, strain ROT2, active compounds read low 1.01 | locus YBR231C, strain swc5, active compounds read low 0.996 | locus YBR279W, strain paf1, active compounds read low 0.979 | locus YCL011C, strain gbp2, active compounds read low 0.989 | locus YCL016C, strain dcc1, active compounds read low 1.01 | locus YCL029C, strain bik1, active compounds read low 1.02 | locus YCL061C, strain MRC1, active compounds read low 1 | locus YCL069W, strain vba3, active compounds read low 0.972 | locus YCR088W, strain abp1, active compounds read low 0.989 | locus YDL005C, strain med2, active compounds read low 0.985 | locus YDL035C, strain GPR1, active compounds read low 1.03 | locus YDL040C, strain nat1, active compounds read low 0.989 | locus YDL074C, strain BRE1, active compounds read low 1.01 | locus YDL101C, strain DUN1, active compounds read low 1.01 | locus YDL134C, strain PPH21, active compounds read low 1.01 | locus YDL185W, strain tfp1, active compounds read low 1.01 | locus YDL192W, strain arf1, active compounds read low 1.01 | locus YDR001C, strain nth1, active compounds read low 0.996 | locus YDR069C, strain doa4, active compounds read low 0.981 | locus YDR101C, strain arx1, active compounds read low 1 | locus YDR137W, strain rgp1, active compounds read low 1 | locus YDR150W, strain NUM1, active compounds read low 0.998 | locus YDR159W, strain sac3, active compounds read low 0.986 | locus YDR162C, strain NBP2, active compounds read low 0.979 | locus YDR195W, strain ref2 0.958 | locus YDR297W, strain sur2, active compounds read low 0.992 | locus YDR318W, strain mcm21, active compounds read low 1.04 | locus YDR334W, strain swr1, active compounds read low 0.984 | locus YDR335W, strain msn5, active compounds read low 0.992 | locus YDR388W, active compounds read low 1.01 | locus YDR392W, strain spt3, active compounds read low 0.951 | locus YDR502C, strain sam2, active compounds read low 0.994 | locus YEL003W, strain gim4, active compounds read low 0.989 | locus YEL037C, strain rad23, active compounds read low 0.966 | locus YEL061C, strain CIN8 (second series), active compounds read low 0.977 | locus YEL061C, strain CIN8, active compounds read low 1 | locus YER015W, strain faa2, active compounds read low 1 | locus YER016W, strain bim1, active compounds read low 0.996 | locus YER110C, active compounds read low 1.02 | locus YER111C, strain swi4, active compounds read low 0.972 | locus YER155C, strain BEM2 (second series), active compounds read low 1.02 | locus YER155C, strain BEM2, active compounds read low 0.987 | locus YER167W, strain BCK2, active compounds read low 1.06 | locus YFR010W, strain ubp6, active compounds read low 0.969 | locus YGL078C, strain dbp3, active compounds read low 0.987 | locus YGL086W, strain mad1, active compounds read low 1.03 | locus YGL167C, strain pmr1, active compounds read low 1.01 | locus YGL173C, strain kem1, active compounds read low 1 | locus YGL227W, strain vid30, active compounds read low 0.99 | locus YGL240W, strain doc1, active compounds read low 0.99 | locus YGL248W, strain PDE1, active compounds read low 1.01 | locus YGL253W, strain hxk2, active compounds read low 0.999 | locus YGR078C, strain PAC10, active compounds read low 1.02 | locus YGR135W, strain pre9, active compounds read low 1.03 | locus YGR229C, strain SMI1, active compounds read low 1.02 | locus YGR252W, strain gcn5, active compounds read low 1.07 | locus YHR013C, strain ard1, active compounds read low 0.989 | locus YHR027C, strain rpn1, active compounds read low 1 | locus YHR030C, strain SLT2, active compounds read low 1 and 0.993 | locus YHR079C, strain IRE1 (second series), active compounds read low 1.01 | locus YHR079C, strain IRE1, active compounds read low 1.02 | locus YHR094C, strain hxt1, active compounds read low 1.01 | locus YHR129C, strain ARP1, active compounds read low 1.01 | locus YHR142W, strain chs7, active compounds read low 0.998 | locus YHR200W, strain rpn10, active compounds read low 1.02 | locus YIL066C, strain RNR3, active compounds read low 1.01 | locus YIL073C, strain SPO22, active compounds read low 1.1 | locus YIL125W, strain kgd1, active compounds read low 1.01 | locus YIR030C, strain dcg1, active compounds read low 1.01 | locus YJL092W, strain hpr5, active compounds read low 0.991 | locus YJL095W, strain BCK1 (second series), active compounds read low 1 | locus YJL095W, strain BCK1, active compounds read low 1.02 and 0.987 | locus YJL115W, strain asf1, active compounds read low 0.98 | locus YJL129C, strain trk1, active compounds read low 1.01 | locus YJL134W, strain LCB3, active compounds read low 1.01 | locus YJL154C, strain vps35, active compounds read low 0.984 | locus YJL164C, strain tpk1, active compounds read low 1 | locus YJL166W, strain qcr8, active compounds read low 0.998 | locus YJL168C, strain set2, active compounds read low 1.01 | locus YJL187C, strain SWE1 (second series), active compounds read low 1.01 | locus YJL187C, strain SWE1, active compounds read low 0.992 | locus YJR043C, strain POL32, active compounds read low 1.07 | locus YJR066W, strain TOR1, active compounds read low 0.95
